Reference: paper PMC7862700, “An all-to-all approach to the identification of sequence-specific readers for epigenetic DNA modifications on cytosine”

Key:
Assay in all cases: DAPPL (digital affinity profiling via proximity ligation, sequencing); 10 mM Tris-HCl pH 7.5, 50 mM NaCl, 1 mM DTT, 4% glycerol, room temperature, 30 min; GST-TFs on glutathione beads, 16-mer random dsDNA library, 0.1% formaldehyde crosslink after washing; high values mean tight binding
[1] = target: T1, FEV (Homo sapiens, UniProt Q99581 1-238); details: protein: recombinant; tags: N-terminal GST; dsDNA, one strand shown
T1 sequence: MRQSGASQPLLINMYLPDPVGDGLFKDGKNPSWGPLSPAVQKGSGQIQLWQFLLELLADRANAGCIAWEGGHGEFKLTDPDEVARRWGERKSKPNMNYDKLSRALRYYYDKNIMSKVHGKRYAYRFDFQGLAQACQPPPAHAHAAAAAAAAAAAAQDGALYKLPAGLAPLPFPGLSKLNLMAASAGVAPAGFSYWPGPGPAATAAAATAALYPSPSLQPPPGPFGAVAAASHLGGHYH
In short: (§1)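 Beads coated with glutathione captured GST-fused human transcription factors that had been expressed in yeast, and the factors were then given DNA barcodes and pooled with a tag-only sample. The pools were incubated with 200 nmole of a random double-stranded 16-mer DNA library in Tris/NaCl/DTT/glycerol buffer for 30 min at room temperature, washed, crosslinked with 0.1% formaldehyde and proximity-ligated with BsaI/T4 ligase at 37 °C for 1 h. PCR amplification and Illumina NextSeq500 sequencing came last. Binding signal is each hexamer's read frequency for a factor divided by its frequency for the tag-only sample.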

[2] = target: ETV5 (Homo sapiens, UniProt P41161 1-510); details: protein: recombinant; tags: N-terminal GST; dsDNA, one strand shown
Sequence of ETV5 (P41161 whole entry): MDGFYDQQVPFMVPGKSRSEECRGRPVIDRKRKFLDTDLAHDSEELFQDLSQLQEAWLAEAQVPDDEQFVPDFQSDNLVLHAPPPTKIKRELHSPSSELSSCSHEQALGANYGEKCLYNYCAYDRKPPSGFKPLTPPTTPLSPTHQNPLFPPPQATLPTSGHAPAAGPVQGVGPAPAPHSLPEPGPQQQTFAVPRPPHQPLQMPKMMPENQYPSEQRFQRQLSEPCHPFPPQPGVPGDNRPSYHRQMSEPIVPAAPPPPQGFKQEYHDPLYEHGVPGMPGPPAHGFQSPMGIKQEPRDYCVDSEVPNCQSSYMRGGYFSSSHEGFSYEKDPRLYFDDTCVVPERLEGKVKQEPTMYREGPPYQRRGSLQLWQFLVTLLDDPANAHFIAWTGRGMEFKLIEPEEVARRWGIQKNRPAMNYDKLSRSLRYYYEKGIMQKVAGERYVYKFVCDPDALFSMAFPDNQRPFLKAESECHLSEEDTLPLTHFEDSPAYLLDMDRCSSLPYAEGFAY
In short: as §1

[3] = target: HSF1 (Homo sapiens, UniProt Q00613 1-529); details: protein: recombinant; tags: N-terminal GST; chain copies: 3; dsDNA, one strand shown
Sequence of HSF1 (Q00613 whole entry): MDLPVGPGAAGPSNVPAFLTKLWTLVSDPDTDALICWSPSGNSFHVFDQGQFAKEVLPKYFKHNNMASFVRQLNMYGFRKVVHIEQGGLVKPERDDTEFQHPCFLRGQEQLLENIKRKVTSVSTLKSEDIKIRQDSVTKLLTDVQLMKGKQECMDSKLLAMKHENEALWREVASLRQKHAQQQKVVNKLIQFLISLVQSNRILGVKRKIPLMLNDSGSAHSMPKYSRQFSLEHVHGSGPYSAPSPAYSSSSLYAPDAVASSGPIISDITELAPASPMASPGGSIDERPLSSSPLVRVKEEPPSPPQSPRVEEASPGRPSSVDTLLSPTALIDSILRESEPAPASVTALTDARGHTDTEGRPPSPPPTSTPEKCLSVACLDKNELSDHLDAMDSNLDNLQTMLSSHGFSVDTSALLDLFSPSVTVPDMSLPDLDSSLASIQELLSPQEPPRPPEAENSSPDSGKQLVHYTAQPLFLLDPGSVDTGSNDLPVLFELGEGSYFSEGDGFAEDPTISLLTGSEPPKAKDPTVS
In short: as §1

[4] = target: T2, SPIC (Homo sapiens, UniProt Q8N5J4 1-248); details: protein: recombinant; tags: N-terminal GST; dsDNA, one strand shown
T2 sequence: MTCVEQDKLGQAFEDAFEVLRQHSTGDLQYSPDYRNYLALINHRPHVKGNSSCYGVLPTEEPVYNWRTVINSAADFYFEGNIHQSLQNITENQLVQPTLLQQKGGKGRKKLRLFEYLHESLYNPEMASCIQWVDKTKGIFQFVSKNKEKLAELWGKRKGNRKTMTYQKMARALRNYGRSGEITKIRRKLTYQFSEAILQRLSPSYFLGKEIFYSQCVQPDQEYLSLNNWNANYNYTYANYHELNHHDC
In short: as §1

[5] = target: ELF4 (Homo sapiens, UniProt Q99607 1-663); details: protein: recombinant; tags: N-terminal GST; dsDNA, one strand shown
Sequence of ELF4 (Q99607 whole entry): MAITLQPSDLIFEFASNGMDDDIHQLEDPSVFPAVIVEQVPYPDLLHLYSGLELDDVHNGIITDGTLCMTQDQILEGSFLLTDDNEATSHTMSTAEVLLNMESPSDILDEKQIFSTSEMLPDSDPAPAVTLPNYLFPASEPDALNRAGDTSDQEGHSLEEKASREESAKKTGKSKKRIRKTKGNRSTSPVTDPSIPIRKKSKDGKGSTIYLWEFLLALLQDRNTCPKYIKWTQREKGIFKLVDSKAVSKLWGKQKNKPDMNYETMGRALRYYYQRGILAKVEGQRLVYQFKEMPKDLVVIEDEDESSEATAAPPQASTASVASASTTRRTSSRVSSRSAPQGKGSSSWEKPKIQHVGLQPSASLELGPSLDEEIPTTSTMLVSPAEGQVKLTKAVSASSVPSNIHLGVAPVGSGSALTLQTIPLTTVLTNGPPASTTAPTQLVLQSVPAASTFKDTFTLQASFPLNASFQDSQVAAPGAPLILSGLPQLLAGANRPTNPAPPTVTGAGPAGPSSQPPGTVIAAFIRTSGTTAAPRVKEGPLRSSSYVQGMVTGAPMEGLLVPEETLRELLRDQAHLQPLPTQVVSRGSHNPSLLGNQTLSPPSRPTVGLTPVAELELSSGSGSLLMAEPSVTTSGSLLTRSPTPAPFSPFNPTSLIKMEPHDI
In short: as §1

[6] = target: T3, ELK4 (Homo sapiens, UniProt P28324-2 1-405); details: protein: recombinant; tags: N-terminal GST; dsDNA, one strand shown
T3 sequence: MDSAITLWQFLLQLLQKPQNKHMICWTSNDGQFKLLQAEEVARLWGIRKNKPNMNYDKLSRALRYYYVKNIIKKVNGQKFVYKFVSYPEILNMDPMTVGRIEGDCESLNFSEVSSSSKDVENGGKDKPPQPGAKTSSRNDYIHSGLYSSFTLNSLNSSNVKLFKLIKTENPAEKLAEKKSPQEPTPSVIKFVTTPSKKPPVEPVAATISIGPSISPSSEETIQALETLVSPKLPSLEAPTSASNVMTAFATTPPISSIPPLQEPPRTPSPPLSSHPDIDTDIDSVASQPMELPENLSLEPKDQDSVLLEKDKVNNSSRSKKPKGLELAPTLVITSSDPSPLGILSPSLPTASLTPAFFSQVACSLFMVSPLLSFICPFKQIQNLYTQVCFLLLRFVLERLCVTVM
In short: as §1

[7] = target: T4, ETV2 (Homo sapiens, UniProt O00321 1-342); details: protein: recombinant; tags: N-terminal GST; dsDNA, one strand shown
T4 sequence: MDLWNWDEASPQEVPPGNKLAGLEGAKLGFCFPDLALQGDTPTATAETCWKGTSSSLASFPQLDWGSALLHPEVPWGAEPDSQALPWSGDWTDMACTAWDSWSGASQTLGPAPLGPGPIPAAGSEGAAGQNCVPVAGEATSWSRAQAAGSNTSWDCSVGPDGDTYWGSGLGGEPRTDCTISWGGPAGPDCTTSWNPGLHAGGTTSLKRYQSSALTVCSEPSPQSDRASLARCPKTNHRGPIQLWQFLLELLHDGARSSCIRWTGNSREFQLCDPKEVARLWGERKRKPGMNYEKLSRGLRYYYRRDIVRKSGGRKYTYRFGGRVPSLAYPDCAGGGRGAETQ
In short: as §1

[8] = target: T5, ELF3 (Homo sapiens, UniProt P78545 1-371); details: protein: recombinant; tags: N-terminal GST; dsDNA, one strand shown
T5 sequence: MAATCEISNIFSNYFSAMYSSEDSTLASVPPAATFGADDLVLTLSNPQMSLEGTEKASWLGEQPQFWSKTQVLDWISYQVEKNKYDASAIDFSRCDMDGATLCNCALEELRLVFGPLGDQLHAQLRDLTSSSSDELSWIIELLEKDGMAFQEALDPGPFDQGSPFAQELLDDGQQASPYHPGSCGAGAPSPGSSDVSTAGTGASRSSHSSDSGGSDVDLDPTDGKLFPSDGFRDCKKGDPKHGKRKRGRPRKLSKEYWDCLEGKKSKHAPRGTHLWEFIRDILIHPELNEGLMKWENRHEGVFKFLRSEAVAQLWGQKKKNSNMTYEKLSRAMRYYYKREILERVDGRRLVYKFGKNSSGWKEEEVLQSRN
In short: as §1

[9] = target: CRX (Homo sapiens, UniProt O43186 1-299); details: protein: recombinant; tags: N-terminal GST; dsDNA, one strand shown
Sequence of CRX (O43186 whole entry): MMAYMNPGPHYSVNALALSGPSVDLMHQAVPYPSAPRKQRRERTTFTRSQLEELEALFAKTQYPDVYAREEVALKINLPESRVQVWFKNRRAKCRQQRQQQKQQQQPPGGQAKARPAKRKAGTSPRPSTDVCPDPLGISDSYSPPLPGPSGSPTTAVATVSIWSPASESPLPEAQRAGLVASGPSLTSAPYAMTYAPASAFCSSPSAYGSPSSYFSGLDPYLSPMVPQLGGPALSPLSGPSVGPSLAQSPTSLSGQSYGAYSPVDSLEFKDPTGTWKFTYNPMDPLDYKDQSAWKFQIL
In short: as §1

With TAGCAA as the sequence, how does the binding signal [1] read?
Its binding signal is 1.17 fold enrichment (6-mer frequency, TF over GST control).

What about the binding signal [2] of the same sequence?
The binding signal was 1.33 fold enrichment (6-mer frequency, TF over GST control).

And the binding signal [3]?
Its binding signal is 1.59 fold enrichment (6-mer frequency, TF over GST control).

What about the binding signal [4] of the same sequence?
Its binding signal is 1.14 fold enrichment (6-mer frequency, TF over GST control).

And the binding signal [5]?
The binding signal was 1.34 fold enrichment (6-mer frequency, TF over GST control).

And the binding signal [6]?
Its binding signal is 1.38 fold enrichment (6-mer frequency, TF over GST control).

What about the binding signal [7] of the same sequence?
Its binding signal is 1.36 fold enrichment (6-mer frequency, TF over GST control).

And the binding signal [8]?
Its binding signal is 1.36 fold enrichment (6-mer frequency, TF over GST control).

What about the binding signal [9] of the same sequence?
Its binding signal is 1.46 fold enrichment (6-mer frequency, TF over GST control).
